# Source: PubChem
# Shown is part of a subset that was picked to be rich in hits.
# Tb PFK inh = blocks T. brucei phosphofructokinase; O15648; T. brucei PFK, ADP-Glo luminescence; Potency, µM (series often up to 57.5 µM), for the others: at the top dose activity, negative = inhibition, usual class: inhibitors; 330,000 tested, 0.17% active;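 further: potency means the concentration at half of the fitted maximal effect; 0% = uninhibited 1x PFK enzyme wells and -100% = no-enzyme wells; nearly all actives have a fitted effect of over 60% in size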
#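 In TEA buffer at pH 8.0 with 5 mM MgCl2, enzyme (1.25 nM) converted F6P (0.5 mM) and ATP (0.1 mM) for 45 min at room temperature. ADP product was read by luciferase luminescence.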
# PI4K2A inh = inhibitors of human PI4K2A. 420,000 tested, 0.13% active. purified PI4K2A, ADP-Glo luminescence, 1 h; stronger effect = lower value. activity change, negative = inhibition, % at 76.9 µM. AID 1346378. Q9BTU6; in the data active means activity change below about -50%; inconclusive means mostly about -30% to -49%;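 further: -100% = wells without enzyme as full effect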
#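 In this quantitative HTS, ADP production by PI4K2A was quantified luminescently after 1 h at ambient temperature; 100 microM adenosine served as plate-quality control.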
# PGK inhibitor = blocks T. brucei phosphoglycerate kinase. PGK/GAPDH coupled, Kinase-Glo luminescence, 60 min. P07378. Potency, µM (highest dose often 57.5 µM), for inactives: at the highest dose activity change, negative = inhibition, usual class: inhibitors. 380,000 tested, 0.043% active; further: potency means the concentration at half of the fitted maximal effect; nearly all actives have a fitted effect of over 60% in size
#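 Recombinant glycosomal PGK reaction used 1,3-bisphosphoglycerate generated in-well by GAPDH (100nM final) in 100mM TEA pH 7.6, 5mM MgCl2, 0.01% Tween-20. After 60 minutes at room temperature, ATP was read by Kinase-Glo Plus luminescence end-point.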
# Pin1 inh = human Pin1 inhibition; Q13526; Pin1 FP peptide displacement, HiFluor488, 10 min; Potency, µM (titrated, usually from 115 µM), for inactives: top-dose activity, negative = inhibition, usual class: inhibitors; 390,000 tested, 0.009% active; AID 504891; active means well fitted inhibition curve with a large enough effect in the polarisation, with a control signal flat, not every such curve was filed as active; inconclusive means small, poorly fitted or top-dose-only effect, or effect the other way, or a change in a side signal; inactive means no such curve, though single readings can be large or run the other way; the % refers to the polarisation; further: potency means the concentration at half of the fitted maximal effect
# Target sequence (Q13526 whole entry, looked up): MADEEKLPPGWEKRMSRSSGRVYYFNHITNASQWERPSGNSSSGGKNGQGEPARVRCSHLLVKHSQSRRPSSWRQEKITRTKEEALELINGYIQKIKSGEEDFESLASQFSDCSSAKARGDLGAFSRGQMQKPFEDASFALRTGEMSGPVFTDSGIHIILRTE
# PI5P4Ka inh = PI5P4K alpha (human) kinase inhibition. 330,000 tested, 1.2% active. P48426. AID 652105. max response, %. PI5P4Kalpha enzyme, ADP-Glo luminescence, 60 min; stronger effect = lower value; active means max response of -50% or lower; inconclusive means between -30% and -50%; inactive means -30% or higher; further: value at the top dose of about 77 µM
# Target sequence (P48426 whole entry, looked up): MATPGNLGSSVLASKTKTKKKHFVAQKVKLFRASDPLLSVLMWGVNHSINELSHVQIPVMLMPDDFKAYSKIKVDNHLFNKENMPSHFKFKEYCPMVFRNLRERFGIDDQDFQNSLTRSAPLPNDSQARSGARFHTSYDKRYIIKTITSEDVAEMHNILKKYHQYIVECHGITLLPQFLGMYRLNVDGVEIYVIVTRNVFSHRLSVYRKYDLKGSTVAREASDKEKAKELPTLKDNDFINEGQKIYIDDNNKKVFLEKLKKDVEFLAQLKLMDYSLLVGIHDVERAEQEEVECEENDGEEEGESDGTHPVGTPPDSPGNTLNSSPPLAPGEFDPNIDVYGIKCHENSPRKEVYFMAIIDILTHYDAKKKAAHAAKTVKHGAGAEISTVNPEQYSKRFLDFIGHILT
#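 Controls without substrate or without enzyme flank wells where PI5P4Kalpha converts substrate using 5 microM ATP (final). Incubation lasts 60 minutes at room temperature; ADP formed is read by ADP-Glo luminescence.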
# ADP-Glo interf = counter-screen for PI5P4K inhibitors: ADP-Glo detection interference, no enzyme; 1,100 tested, under 10 active; AID 743285; ADP-Glo detection counter-screen, luciferase luminescence, no enzyme; shares compounds with PI5P4Ka inh; Potency, µM (highest dose often 76.9 µM), for the others: top-dose activity change, negative = inhibition, usual class: inhibitors
# * marks the source's active call; other numbers are inactive results; i = inactive; ? = inconclusive; . = not tested or not shown. Unless noted, the call rests on the fitted dose curve; in most records, active means well fitted curve in the direction sought with a large enough effect; inconclusive means small, poorly fitted or top-dose-only effect, or another doubt; inactive means no such curve, though single readings can be large; an effect the other way counts as inactive or inconclusive. Unless noted, on the % scale 0 is the no-effect control and ±100 the full control effect.
SMILES,Tb PFK inh,PI4K2A inh,PGK inhibitor,Pin1 inh,PI5P4Ka inh,ADP-Glo interf
COc1ccc2ccccc2c1C1CC(=O)N2CN(C3CCCCC3)CSC2=C1C#N (stereo not drawn),-1%,-5,-5%,?,-56*,-5%
COCCn1nnnc1C(c1cc2cc(OC)c(OC)cc2[nH]c1=O)N1CCN(c2ccc(O)cc2)CC1 (stereo not drawn),-4%,-13,7%,?,-54*,-4%
COCCNC(=O)C1Cc2c(-c3ccc(NC(C)=O)cc3)ccnc2O1 (stereo not drawn),.,-3,.,.,-66*,2%
Cc1ccc(C)c(NC(=O)CSc2sc3c(O)cc(=O)[nH]c3c2C#N)c1,-3%,-12,-5%,10%,-64*,3%
COC(=O)c1ccccc1NC(=O)CN1CCC(n2nnc3cc(C(F)(F)F)ccc32)CC1,-2%,1,-2%,15%,?,4%
CC(C)(C)NC(=O)C(c1ccncc1)n1c(=O)c(-c2ccco2)nc2ccccc21 (stereo not drawn),.,-2,.,.,-18,.
NC(=Nc1cccc(F)c1)NC(=O)OCc1ccccc1,.,4,.,.,.,.
Oc1ccc2ccccc2c1SSc1c(O)ccc2ccccc12,.,-11,.,.,.,.
Cc1ccc(F)cc1C(=O)N(Cc1ccccn1)CC1CCCO1 (stereo not drawn),.,-2,.,.,.,.
COc1ccc(C(=O)OCCN2CCN(C3CN(Cc4cn(Cc5cccc(C)c5)nn4)S(=O)(=O)C3)CC2)cc1OC (stereo not drawn),.,-10,.,.,.,.
CCc1nnc(NC(=O)CSc2nc3[nH]c(=O)cc(O)c3s2)s1,8%,10,3%,?,-27,.
COC(=O)[C@]12C[C@H](CC(=O)N3CCN(C(=O)c4ccco4)CC3)C(=O)N(Cc3ccco3)C1=C[C@H](C(C)C)O[C@@H]2C1CC1,.,1,.,.,.,.
O=c1c2cc3cccnc3nc2ncn1Cc1cccs1,.,-9,.,.,.,.
COc1ccc(CN2C(C(=O)NC3CCCC3)CSCCS2(=O)=O)cc1 (stereo not drawn),.,-1,.,.,.,.
c1nc(NCc2ccoc2)c2cc(-c3ccc4c(c3)OCO4)ccc2n1,.,.,.,13%,.,.
COc1cccc(C=C2Cc3ccccc3C2=O)c1,.,-4,.,.,4,.
Cc1c(C(=O)OCC(C)C)[nH]c2c1C(=O)CC(c1ccco1)C2 (stereo not drawn),-21%,-9,0%,29%,-56*,-13%
O=[S+]([O-])(c1cc2ccccc2o1)N1CCN([S+](=O)([O-])c2c(F)cccc2F)CC1,.,.,.,2%,.,.
CN(C)c1nc(-c2ccccn2)nnc1-c1ccccc1,-4%,-23,10%,4%,-5,.
O=C(COC(=O)C1CC2C=CC1C2)NCc1ccco1 (stereo not drawn),?,-16,32µM*,?,-74*,-1%
Cc1cccc(NC(=O)CSc2nnc(SCc3ccc(Cl)cc3)s2)c1,.,2,.,.,.,.
Cc1ccc(CNc2ncnc3ccc(-c4ccc(CO)o4)cc23)o1,.,-18,.,.,.,5%
COc1ccc(C2c3ccc(OCc4ccccc4)cc3Oc3ncn(CCN4CCOCC4)c(=N)c32)cc1OC (stereo not drawn),.,.,.,-1%,.,.
NC(=O)C1CCN(c2ncc(-c3cccc(N4CCCC4)c3)s2)CC1,.,.,.,6%,.,.
CCOC(=O)N1CCC(n2c(=O)[nH]c3cc(Cl)ccc32)CC1,.,4,.,.,.,.
SMILES,Tb PFK inh,PI4K2A inh,PGK inhibitor,Pin1 inh,PI5P4Ka inh,ADP-Glo interf
Cc1cc(Br)cc(C=Nc2ccc(N3CCOCC3)cc2)c1O,.,-2,-9%,10%,18,.
Cc1ccc(C(=O)N(C)[C@H]2C[C@H]3c4[nH]c5c(-c6ccc7c(c6)OCO7)cccc5c4CCN3C[C@H]2[C@H](C)O)cc1,.,6,.,.,.,.
COc1ccc(O)c(-c2nc3ccccc3c(=O)n2Cc2ccccc2)c1,.,.,.,1%,.,.
COc1ccc(C2N(Cc3ccccc3)C(=O)c3ccccc3N2C)cc1COc1ccc(NC(C)=O)cc1 (stereo not drawn),.,.,.,24%,.,.
Cc1ccc(N(C(=O)CNC(=O)c2ccco2)C(C(=O)NC2CCCC2)c2cccnc2)c(C)c1 (stereo not drawn),-4%,5,-1%,1%,-58*,-1%
CCN(CC)c1ccc(-c2sc(Nc3ccccc3)n[n+]2-c2ccc(F)cc2)cc1,2%,2,i,?,-18,.
O=C(Nc1ccccn1)c1sc2cc([N+](=O)[O-])ccc2c1Cl,?,-3,3%,?,-52*,-9%
Cc1cc(C(=O)Nc2sccc2C#N)c2ccccc2n1,2%,-4,2%,95%,-73*,1%
COc1cc(OC)cc(-c2nnc(NC(=O)CCS(=O)(=O)c3ccc(C)cc3)o2)c1,2%,-16,2%,?,-50*,2%
CCOC(=O)Cc1csc(SCC(=O)Nc2nccs2)n1,3%,-4,i,1%,7,.
Cc1nnc(SCC(=O)NC(=O)NCc2ccco2)n1Cc1ccccc1,?,-23,-7%,11%,-52*,-2%
Cc1ccc(NC(=O)C2CCCN(c3nnc(-n4cccc4)s3)C2)cc1C (stereo not drawn),.,-3,.,.,.,.
Fc1cccc(Cc2c(-c3ccco3)nc3ccc(Cl)cn23)c1,.,-28,.,.,-51*,-4%
N#Cc1c(SCC(=O)Nc2cccc(C(F)(F)F)c2)sc2c(O)cc(=O)[nH]c12,-5%,9,?,?,-103*,-1%
Cc1ccc(Nc2nnc(SCC(=O)NCc3ccco3)s2)cc1,?,-24,-2%,?,-52*,5%
Cc1cc(Nc2cc(C(=O)O)ccc2C)n2ncnc2n1,-2%,-4,-9%,1%,4,.
COc1cc(-c2ccc3ncnc(NCC4CCCO4)c3c2)cc(OC)c1OC (stereo not drawn),.,.,.,-5%,.,.
CCCN(C(=O)c1cc(-c2ccco2)nc2ccccc12)c1c(N)n(Cc2ccccc2)c(=O)[nH]c1=O,-2%,-12,-16%,-22%,-59*,-4%
CC(C)NC(=O)N1c2ccccc2Sc2ccccc21,0%,-12,-4%,5%,-60*,-1%
CSc1cccc(NC(=O)c2cnn3ccccc23)c1,-4%,1,-8%,-2%,-63*,-1%
COCCN1Cc2cc3cc(C)ccc3nc2SC1=Nc1ccc(OC)cc1,-7%,-2,-7%,0%,6,.
Cc1ccsc1C=Nn1c(-c2n[nH]c3c2CCC3)n[nH]c1=S,.,-3,.,.,.,.
O=C(CSc1nc(=O)n2cc(Cl)ccc2n1)Nc1ccc2c(c1)OCCO2,3%,-6,0%,52%,-54*,-4%
CC(=O)Cn1nnc2sc(-c3ccccc3)cc2c1=O,5%,10,-3%,27%,-54*,3%
O=C1NC(=O)/C(=C/c2ccc3c(c2)OC(F)(F)O3)S1,.,4,.,.,.,.
